From PubChem BioAssay (NCI)
This is part of a sample that, as a whole, favours compounds with a hit. Of some 79,000 tested, about 15% had one in any assay. Unmarked numbers belong to inactive results. The source made the active and inactive calls. Rule as the data show it: active = growth inhibition above about 70%; inactive = the rest.

Key:
[1] = NCI Yeast Anticancer Drug Screen. Data for the rad50 strain (AID 155);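 also: 0% = growth of vehicle-only cultures of the same strain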; details: S. cerevisiae rad50 strain growth inhibition, stronger effect = higher value
Outline: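 Genetically altered yeast (DNA repair pathway); compound treatment; growth inhibition vs vehicle ctrl.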

[2] = NCI Yeast Anticancer Drug Screen. Data for the mec2-1 strain (AID 157); details: S. cerevisiae mec2-1 strain, stronger effect = higher value
Outline: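 Growth inhibition is read against vehicle-treated controls after compound exposure of the mec2-1 yeast strain, which is defective in DNA damage repair or cell cycle control.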

[3] = NCI Yeast Anticancer Drug Screen. Data for the sgs1 mgt1 strain (AID 161);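 also: 0% = growth of cultures given vehicle only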; details: S. cerevisiae sgs1 mgt1 strain, stronger effect = higher value
Outline: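 Yeast cells carrying a defined DNA-repair defect were exposed to test compounds. Growth inhibition was measured relative to vehicle-treated controls.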

[4] = NCI Yeast Anticancer Drug Screen. Data for the cln2 rad14 strain (AID 165);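 also: 0% = growth equal to vehicle treated cultures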; details: S. cerevisiae cln2 rad14 strain, stronger effect = higher value
Outline: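 Growth inhibition, relative to vehicle-treated controls, is the read-out. The test organism is a yeast strain with defined genetic alterations, cln2 rad14.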

[5] = NCI Yeast Anticancer Drug Screen. Data for the bub3 strain (AID 167); details: S. cerevisiae bub3 mutant strain, stronger effect = higher value
Outline: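 Yeast carrying a defined mutation is treated with each compound, and growth is compared with that of vehicle-exposed cells to give inhibition.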

[6] = NCI Yeast Anticancer Drug Screen. Data for the mlh1 rad18 strain (AID 175); details: S. cerevisiae mlh1 rad18 strain growth inhibition, stronger effect = higher value
Outline: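 Cells of a genetically altered yeast strain, deficient in DNA damage repair, were treated with compound. Their growth was then compared with that of vehicle-treated cultures to give inhibition.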

[7] = at 5.0 µM (retest, dose inferred, filed as 0.5)
[8] = at 50.0 µM (retest, dose inferred, filed as 5.0)

SMILES | growth inhibition [1, 7] | growth inhibition [1, 8] | growth inhibition ([1]; at 50.0 µM) | growth inhibition [2, 7] | growth inhibition [2, 8] | growth inhibition ([2]; at 50.0 µM) | growth inhibition [3, 7] | growth inhibition [3, 8] | growth inhibition ([3]; at 50.0 µM) | growth inhibition [4, 7] | growth inhibition [4, 8] | growth inhibition ([4]; at 50.0 µM) | growth inhibition [5, 7] | growth inhibition [5, 8] | growth inhibition ([5]; at 50.0 µM) | growth inhibition [6, 7] | growth inhibition [6, 8] | growth inhibition ([6]; at 50.0 µM)
[Cl][Hg][c]1ccc(Cl)s1 | 99% (active) | 99% (active) | 99.2% (active) | 100% (active) | 99% (active) | 99.2% (active) | 100% (active) | 100% (active) | 99% (active) | 99% (active) | 99% (active) | 99% (active) | 100% (active) | 100% (active) | 99.3% (active) | 99% (active) | 99% (active) | 98.6% (active)
COc1cc(/C=C\[N+](=O)[O-])ccc1O | 87% (active) | 99% (active) | 99.2% (active) | 53% | 100% (active) | 99.6% (active) | 34% | 99% (active) | 99.5% (active) | 21% | 100% (active) | 99% (active) | 77% (active) | 99% (active) | 99% (active) | 51% | 99% (active) | 99% (active)
Nc1nc(N)c(-c2ccc(Cl)c(Cl)c2)c(CCc2ccc(CNC(=O)c3cccc(S(=O)(=O)F)c3)cc2)n1 | -3% | 96% (active) | 62.7% | -1% | 99% (active) | 59.2% | 7% | 99% (active) | 45.9% | -10% | 97% (active) | 54.6% | -9% | 98% (active) | 47.4% | 30% | 98% (active) | 54%
OC(c1ccccc1)(c1ccccc1)c1ccccn1 | -6% | -9% | 4.55% | -14% | 2% | 53.4% | -5% | 5% | 9.4% | -6% | 5% | 2.7% | -3% | 3% | 13.8% | -21% | -5% | -6.2%
COC(=O)C1c2c(C)cc3n2C(C=CC3)C1C(=O)OC (stereo not given) | 7% | 69% | 13.2% | 36% | 96% (active) | 19.1% | -6% | 24% | 4.95% | 67% | 78% (active) | 26.6% | 64% | 92% (active) | -10.2% | -9% | 54% | -3.5%
CN(C)c1ncnc2c1ncn2C1OC(CO)C2NP(=O)(N(CCCl)CCCl)OC21 (stereo not given) | 1% | 80% (active) | 87.9% (active) | -3% | 24% | -1.35% | -3% | 63% | 71.2% (active) | 8% | 5% | 13.6% | 0% | 48% | 12.6% | -17% | 23% | 28.4%
CC(=O)Oc1ccc(/C=C/[N+](=O)[O-])cc1 | 27% | 95% (active) | 98.9% (active) | 6% | 99% (active) | 99.5% (active) | 12% | 99% (active) | 93.1% (active) | -2% | 82% (active) | 82% (active) | 5% | 99% (active) | 99.4% (active) | 12% | 98% (active) | 98.3% (active)
Cc1ccc(S(=O)(=O)/N=[Se](\C)c2ccccc2)cc1 (stereo not given) | 16% | 94% (active) | 93.7% (active) | 11% | 95% (active) | 68.5% | 18% | 83% (active) | 90.7% (active) | -1% | 56% | 60.9% | 2% | 83% (active) | 80% (active) | 13% | 91% (active) | 87.4% (active)
CC1=CC2CC(C)=C(CC[C@]3(C)CC[C@H]([C@@H](C)C(=O)O)OO3)C(C)(C)C2CC1 (stereo not given in full) | 41% | 98% (active) | 91.7% (active) | 59% | 99% (active) | 93.8% (active) | 69% | 99% (active) | 93% (active) | 41% | 98% (active) | 91.2% (active) | 52% | 98% (active) | 92.2% (active) | 60% | 98% (active) | 91.4% (active)
CCOC(=O)C(c1ccsc1)P(=O)(OCC)OCC (stereo not given) | 11% | 60% | 69.2% | -21% | 74% (active) | 66.7% | 12% | 53% | 60.6% | 19% | 68% | 57% | 8% | 87% (active) | 67.3% | 4% | 84% (active) | 60.9%
